About 1,800 (75%) of roughly 2,400 compounds were called active.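 The calls were made as follows: active = inhibition above the primary screen limit, the mean inhibition of all tested compounds plus 3 SD (cut at about 25% in these data); inactive = the rest.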 So high a share suggests a set chosen from earlier hits. These entries were drawn from the full list.

In the assay the test system is tRNA 2'-phosphotransferase TPT1 [Candida albicans SC5314]. Briefly: Candida albicans TPT1 inhibitors, confirmation, biochemical, fluorescence polarization, triplicate (AID 2149). The following applies: recombinant caTPT1, fluorescence polarization, RNase T1 coupled; at 5 µM; hits give high values. On the technique in general: Fluorescence polarisation rises when a labelled molecule tumbles more slowly, as on binding a larger partner.
The term inhibition denotes the drop in the measured response relative to a control, in per cent. For the compound `Cn1ccc(=NC=C(C#N)C#N)c2ccccc21`, the inhibition is 25.4% (active).

Regarding `Cc1ccc2[nH]c(=O)c(CN3CCCCC3)c(-c3ccccc3)c2c1`, the inhibition is 2.06% (inactive).

Turning to `Cc1cc(O)c(C(=O)/C=C/c2c(F)c(F)c(F)c(F)c2F)c(=O)o1`, the inhibition is 63.4% (active).

As to `CCN(CC)c1ccc(/C=N/Nc2nc(C)cc(C)n2)c(O)c1`, the inhibition is 34% (active).

For `N#C/C(=C/c1ccc(N2CCOCC2)o1)C(=O)N1CCOCC1`, the inhibition was 184% (active).

Take `COc1ccccc1/C=N/Nc1nc(C)c(C(C)=O)s1`: the inhibition is 33.1% (active).

With `Cc1cccn2c(=O)c(/C=C3\SC(=S)N(CC(C)C)C3=O)c(NCCCOC(C)C)nc12`, the inhibition is 119% (active).

On to `Nc1nonc1-n1nnc(C(=O)N/N=C/c2cc(Br)ccc2O)c1CSC1=NCCS1`, for which the inhibition is 37.7% (active).

On to `N#C/C(=C/c1ccc(N2CCCCC2)o1)C(=O)NCCc1c[nH]c2ccccc12`, for which the inhibition is 191% (active).

Take `COc1cc2c(cc1O)[C@H](Cc1ccc(Oc3cc(C[C@@H]4NCCc5cc(OC)c(O)cc54)ccc3O)cc1)NCC2`: the inhibition was 33.8% (active).

In the case of `O=C(/C=C/c1ccc(N2CCOCC2)cc1)c1ccccc1`, the inhibition was 84.6% (active).

For the compound `COc1cc(/C=C(\C#N)c2nc3ccccc3[nH]2)ccc1O`, the inhibition was 112% (active).

Consider `COc1ccc(Cc2nc(-c3ccccn3)no2)cc1OC`, for which the inhibition was 8.13% (inactive).

As to `Cc1c(-c2ccccc2)cn2c1-c1ccc(C)n1CC2`, the inhibition is 32.8% (active).

As for `CC1=CC2=NC(=O)/C(=C/c3coc4ccccc4c3=O)C(=N)N2O1`, the inhibition is 34% (active).

With `Cc1ccc(N=C2NC(=O)/C(=C/C=C/c3ccco3)S2)cc1C`, the inhibition was 23.8% (inactive).

`O=C(N/N=C/c1sc(N2CCCCC2)nc1-c1cccs1)c1cccnc1`: the inhibition was 44.1% (active).

Consider `CCOC(=O)/C(C#N)=C/c1ccc(N2CCN(Cc3ccccc3)CC2)cc1`, for which the inhibition is 81.9% (active).

In the case of `CN1C(=O)/C(=C/C=C2\SCCN2C)OC1=S`, the inhibition is 172% (active).

In the case of `O=C(CN1C(=O)c2ccccc2C1=O)NCc1ccc(C(=O)O)cc1`, the inhibition was 14.3% (inactive).

Turning to `O=C1NC(=O)C2C1C(c1ccc([N+](=O)[O-])cc1)=NN2Cc1ccccc1` (stereo not given), the inhibition was 33.2% (active).

As for `COC(=O)c1[nH]c2cccc(C)c2c1NC(=O)CN1CCCc2ccccc21`, the inhibition was 19% (inactive).

Regarding `N#C/C(=C\c1ccc(N2CCOCC2)o1)C(=O)N1CCOCC1`, the inhibition is 170% (active).

Take `CN1C(=O)/C(=C\c2ccc(-c3ccccc3)o2)SC1=S`: the inhibition was 79.6% (active).

With `CN(C)CCCn1c(N)c(C#N)c2nc(C#N)c(C#N)nc21`, the inhibition is 45.1% (active).

As to `CCCCCCc1cc2cc(-c3nnc(-c4ccccc4)o3)c(=O)oc2cc1O`, the inhibition is 117% (active).

Turning to `Cn1cccc1/C=C1\SC(=S)N(NC(=O)c2ccc(Cl)cc2)C1=O`, the inhibition is 101% (active).

For `CC(=O)n1c(C=Nc2ccccc2)c(O)c2ccccc21`, the inhibition is 73.1% (active).

As for `CCN(CC)c1ccc2cc(C(N)=O)/c(=N\NC(=O)c3ccncc3)oc2c1`, the inhibition was 139% (active).

Turning to `Oc1ccc(/C=N/Nc2nc(-c3ccccc3F)nc3ccccc23)c(O)c1`, the inhibition is 29.1% (active).

Turning to `O=C(Nc1ccc(S(=O)(=O)Nc2nccs2)cc1)c1cc(-c2ccncc2)nc2ccccc12`, the inhibition was 49.1% (active).

`CCOc1cc(/C=C(\C#N)c2nc(-c3cccs3)c(NC(C)=O)s2)ccc1O`: the inhibition is 90.5% (active).

For `Cc1ccc(CC2S/C(=C(/C#N)C(=O)N3CCOCC3)N(c3ccccc3)C2=O)cc1` (stereo not given), the inhibition is 9.14% (inactive).

For `COc1ccc(C2=NN(C(=O)c3ccccc3C(=O)O)C(c3ccccc3O)C2)cc1` (stereo not given), the inhibition is 26.3% (active).

For `CN1/C(=C\C=C2\N=C(c3ccc(F)cc3)OC2=O)C(C)(C)c2ccccc21`, the inhibition was 151% (active).

Take `COc1ccc(N=C(C)c2sc3ccccc3c2O)cc1`: the inhibition is 70.2% (active).

As to `CCN(CC)C(=O)CSC(Nc1cccc(F)c1)=C(C#N)C#N`, the inhibition was 46.5% (active).

`Cc1cccc2cc3c(N)c(C(=O)N4CCCc5ccccc54)sc3nc12`: the inhibition is 51.9% (active).

In the case of `CCOC(=O)/C(C#N)=C/c1ccc(N2CCCCC2)cc1`, the inhibition is 126% (active).

Regarding `COc1cc(N2CCCC2)c(OC)cc1/C=C(/C#N)c1cccc(Br)c1`, the inhibition is 68.1% (active).

In the case of `Cc1ccc(-c2nn(-c3ccccc3)cc2/C=C2\SC(=S)N(CCCCCC(=O)O)C2=O)o1`, the inhibition is 68.6% (active).

On to `O=C(C[n+]1cc(Br)cc2ccccc21)c1ccc(F)cc1`, for which the inhibition was 37.5% (active).

For `COc1cc(/C=C2/C(=O)NN(c3cccc(Cl)c3)C2=O)cc(Br)c1O`, the inhibition was 153% (active).

In the case of `Cc1ccc(C)c2[nH]c(=O)c(CCNC(=O)CC(C)C)cc12`, the inhibition is 3.97% (inactive).

With `CCC(c1nnnn1Cc1ccco1)N(Cc1cc2cc(OC)ccc2[nH]c1=O)C1CCCCC1` (stereo not given), the inhibition was 13.7% (inactive).

Turning to `CS(=O)(=O)c1ccc2c(c1)SC1=NC(=O)/C(=C/c3ccco3)C(=N)N12`, the inhibition is 44.3% (active).

With `O=C(NNc1c2ccccc2nc2ccccc12)c1cc2ccccc2cc1O`, the inhibition is 38.5% (active).

Turning to `CN(C)c1ccc(/C=C2\NC(=S)N(Cc3ccccc3)C2=O)cc1`, the inhibition is 160% (active).

Regarding `CCOc1nnc(C)c2c(C)n(-c3cccc(Cl)c3)nc12`, the inhibition is 76.5% (active).

Turning to `CCCOc1ccc(Cn2c(O)cc(=O)[nH]c2=O)cc1`, the inhibition was 22.1% (inactive).

With `NC(=O)c1c(Nc2nc3c(F)cccc3s2)sc2c1CCCC2`, the inhibition was 92.7% (active).

For `CCN1/C(=C/c2ccc3ccc(C)cc3[n+]2CC)Sc2ccccc21`, the inhibition was 44.2% (active).

For the compound `Cn1c2ccccc2c2cc(/C=C(\NC(=O)c3ccccc3)C(=O)NCC(=O)O)ccc21`, the inhibition was 80.3% (active).

On to `Cc1ccc(-n2c(C)cc(/C=N/Nc3ccc([N+](=O)[O-])cn3)c2C)c(C)c1`, for which the inhibition is 60.9% (active).

Regarding `CN(c1ccccc1)c1ccc(/C=c2\s/c(=C(/C#N)C(=O)C(C)(C)C)n(Cc3ccco3)c2=O)cc1`, the inhibition is 127% (active).

With `O=C(Cc1nc2ccccc2[nH]c1=O)c1ccc(Cl)cc1`, the inhibition is 57.8% (active).

In the case of `CCC(=C/c1sc2ccc3ccccc3c2[n+]1C)/C=C1\Sc2ccc3ccccc3c2N1C`, the inhibition was 84.5% (active).

For `Cc1nc2ccccc2nc(=O)c1NNc1ccc([N+](=O)[O-])cc1`, the inhibition was 35.8% (active).

Turning to `Cc1ccc(Nc2ccccc2N)cc1`, the inhibition is 25.8% (active).

In the case of `NNC(=O)c1oc2nc(-c3ccccc3)cc(-c3ccco3)c2c1N`, the inhibition was 31.5% (active).

As to `Cc1cccc(COc2ccccc2/C=N/Nc2ccc([N+](=O)[O-])cc2)c1`, the inhibition was 90.6% (active).

For the compound `N#CC1=C(N)Oc2c(sc3ccccc23)C1c1ccco1` (stereo not given), the inhibition is 78.6% (active).

Turning to `CCOc1ccc2nc(/N=C/c3nc(-c4ccccc4)oc3O)sc2c1`, the inhibition is 58.6% (active).

As for `Cc1cccc(NC(=O)c2ccc(COc3ccccc3[N+](=O)[O-])o2)n1`, the inhibition is 7.02% (inactive).

Turning to `CC(=O)c1cc(NC(=O)c2ccccc2)c(=O)oc1/C=C/N(C)C`, the inhibition was 118% (active).

`CSC1=N/C(=C\C=C\c2cccs2)C(=O)S1`: the inhibition is 52.8% (active).

As for `CCOC(=O)c1c(CC(C)C)csc1/N=C/C1=C(O)CCCC1=O`, the inhibition was 11.9% (inactive).

Regarding `Cc1sc2nc(COC(=O)C(NC(=O)c3ccc(Cl)cc3Cl)C(C)C)[nH]c(=O)c2c1C` (stereo not given), the inhibition is 55.1% (active).

For the compound `CC(C)c1ccc(Nc2nnc(SCC(=O)c3nnc(-c4ccccc4)o3)s2)cc1`, the inhibition was 21.4% (inactive).

With `COc1cc(/C=C(\C#N)c2nc3c(s2)CC(C)CC3)ccc1O` (stereo not given), the inhibition is 130% (active).

As for `CN=c1scc(-c2cc(OC)ccc2OC)n1/N=C/c1c(C)[nH]c2ccccc12`, the inhibition is 22.2% (inactive).

Turning to `CCOc1ccc(-n2c(O)c(/C=N/c3ccnn3Cc3ccncc3)c3ccccc3c2=O)cc1`, the inhibition was 80.4% (active).

Take `O=C(O)C(c1ccccc1)N1C(=O)/C(=C\c2ccc(-c3cccc(Cl)c3)o2)SC1=S` (stereo not given): the inhibition is 151% (active).

In the case of `Cc1ccc(CSCC2Nc3ccc(C(=O)N4CCN(c5ccc(F)cc5)CC4)cc3NC2=O)cc1` (stereo not given), the inhibition is 16.1% (inactive).

Regarding `Cc1ccc(Nc2nc(Cl)c(C=O)s2)cc1`, the inhibition was 67.3% (active).

In the case of `N#C/C(=C(/O)COC(=O)COc1ccc(Cl)cc1)c1nc2ccccc2[nH]1`, the inhibition was 40.6% (active).

Turning to `C=CCC1=C/C(=C\c2c(N)n3nc(CC(=O)N4CCOCC4)sc3nc2=O)C=C(OC)C1=O`, the inhibition was 104% (active).

On to `CC[n+]1cc(C)ccc1/C=C/c1ccc(N(C)C)cc1`, for which the inhibition was 42.1% (active).

As to `CCOC(=O)C1=C(C)Nc2sc(C(=O)c3ccc(Br)cc3)c(N)c2C1c1ccc(C(=O)OC)cc1` (stereo not given), the inhibition is 29.3% (active).

Turning to `Cc1cc(C)c(/C=C2\C(=O)Nc3ccccc32)[nH]1`, the inhibition is 113% (active).

Consider `Fc1ccc2nc(Nc3nc4c(s3)CCCC4)sc2c1`, for which the inhibition is 28.4% (active).

Consider `CCOC(=O)c1c(NC(=S)Nc2ccccc2)sc2c1CCN(C)C2`, for which the inhibition was 42.8% (active).

With `Cc1c(CC(=O)N2CCN(C(=O)C3COc4ccccc4O3)CC2)c(=O)oc2c(O)c(O)ccc12` (stereo not given), the inhibition was 7.54% (inactive).

As for `CCOc1ccc(/C=C2\SC(=S)N(NC(=O)c3ccncc3)C2=O)cc1OC`, the inhibition is 51.7% (active).

As to `Cc1c(C(=O)OC(C)C)sc(NC(=O)c2cccnc2)c1C#N`, the inhibition was 26% (active).

With `Nc1c(C(=O)c2cccs2)sc2nsc(SCCN3CCCCC3)c12`, the inhibition is 67.7% (active).

For the compound `Cc1cc(/C=N/Nc2ccc([N+](=O)[O-])cn2)c(C)n1-c1cccc(C(=O)O)c1`, the inhibition is 54.5% (active).

In the case of `CCn1c(/C=C/c2ccc([N+](=O)[O-])o2)nc2ccccc2c1=O`, the inhibition is 36.7% (active).

`O=C1Nc2cc(C(=O)N3CCN(c4ccc(F)cc4)CC3)ccc2NC1CSCc1cccc(F)c1` (stereo not given): the inhibition was 112% (active).

Regarding `CC(C)(C)c1ccc(/C=C2\Oc3c(ccc(O)c3CN3CCN(CCO)CC3)C2=O)cc1`, the inhibition is 37.2% (active).

Take `O=S(=O)(O)Oc1c[nH]c2ccccc12`: the inhibition was 35.9% (active).

Regarding `CC1CCN(C(=O)c2ccc3c(c2)NC(=O)CN3)CC1`, the inhibition was 39.9% (active).

As to `Cc1cc(/C=C2/SC(=O)N(CC(=O)N3CCCC3)C2=O)ccc1N1CCOCC1`, the inhibition is 63.5% (active).

With `Cc1ccc2cc(/C=N/Nc3ccc(C(=O)O)cc3)c(Cl)nc2c1`, the inhibition is 35.9% (active).

As to `COc1cc(/C=C2/SC(=S)N(Cc3ccccc3)C2=O)cc(OC)c1O`, the inhibition is 98.5% (active).

Regarding `CCN1/C(=C\c2ccc3ccccc3[n+]2CC)Sc2cc(C)ccc21`, the inhibition is 78.3% (active).

Take `O=[N+]([O-])c1ccc(N/N=C/c2ccccc2)cc1`: the inhibition was 41.6% (active).

With `CN1/C(=c2/s/c(=C3/C(=O)N(c4ccccc4)NC3=Nc3ccccc3)n(C)c2=O)C(C)(C)c2ccccc21`, the inhibition was 81% (active).

Turning to `C[n+]1ccc(/C=C/c2c[nH]c3ccccc23)cc1`, the inhibition was 56.5% (active).

For the compound `Cc1ccc(S(=O)(=O)N(C)c2nc3ccccc3n3c(C(C)C)nnc23)cc1`, the inhibition was -0.34% (inactive).

The values above are taken from PubChem BioAssay AID2149 (The Scripps Research Institute Molecular Screening Center, 2009).
